The text below walks through data of PubChem BioAssay (EPA / NIEHS).

Activity calls are given as the source filed them. How the source made its calls: active means hit-call score of the fitted dose curve at least 0.9, where 1 is the maximum; inactive means score below 0.9.

A short description of assay [1]: APR_HepG2_CellCycleArrest_24hr: Apredica 24-hour HepG2 Assay for Cell Cycle Arrest (AID 2282905).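 Further: cell cycle arrest scored as ratio of 2N to 4N nuclear DNA content.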 The note with it: imaging, actives raise or lower the signal. An outline of the steps: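 Compounds (0.39 to 200 uM, final DMSO 0.5% v/v) are applied to HepG2 cells for 24 hours; cells are then fixed, permeabilized and nuclei labeled with Hoechst 33342. Automated imaging measures DNA content, and activity is fitted in both directions against DMSO.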

Assay [2] is described as follows: APR_HepG2_StressKinase_1hr: Apredica 1-hour HepG2 Assay for Stress Kinase (AID 2282906). The note with it: HepG2 stress kinase (phospho-c-Jun) imaging, actives raise or lower the signal. An outline of the steps: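 High-content imaging of phospho-c-Jun immunostaining (with Hoechst nuclear identification) after a 1 h exposure of HepG2 cells to 10 concentrations from 0.39 to 200 uM, final DMSO 0.5%. Fitted bidirectionally against DMSO.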

A short description of assay [3]: APR_HepG2_NuclearSize_24hr: Apredica 24-hour HepG2 Assay for Nuclear Size (AID 2282907). The conditions noted are these: high-content imaging, actives raise or lower the signal. An outline of the steps:
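Nuclear size is measured by fluorescence high-content imaging of Hoechst-labelled HepG2 nuclei after 24 hr of treatment (0.39–200 uM, 0.5% DMSO). Cells are fixed in 3.7% formaldehyde before staining, and DMSO serves as the baseline for bidirectional curve fitting.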

Assay [4] is described as follows: APR_HepG2_CellLoss_24hr: Apredica 24-hour HepG2 Assay for Cell Loss (AID 2282908).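 On AC50: fit in both directions so a hit may be cell loss or gain.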 The conditions noted are these: high-content imaging. An outline of the steps:
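Nuclear count serves as the viability measure: treated cells are fixed, permeabilized and labelled with Hoechst 33342, and six images per well are analysed to identify valid nuclei. Doses span 0.39–200 uM, and activity in either direction is scored against DMSO.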

A short description of assay [5]: APR_HepG2_MitoticArrest_24hr: Apredica 24-hour HepG2 Assay for Mitotic Arrest (AID 2282910). The conditions noted are these: high-content imaging, actives raise or lower the signal. An outline of the steps:
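Treatment lasted 24 hr in the human HepG2 line at 0.39–200 uM, solvent held at 0.5% DMSO. Fixed cells were stained with Hoechst 33342 and anti-phospho-histone H3, imaged at 20x, and analysed by gain- or loss-of-signal fitting against DMSO.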

A short description of assay [6]: APR_HepG2_MitoMembPot_24hr: Apredica 24-hour HepG2 Assay for Mitochondrial Membrane Potential (AID 2282911). The note with it: imaging, actives raise or lower the signal. An outline of the steps: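 Mitochondrial membrane potential imaged via MitoTracker Red CMXRos (250 nM, 30 min pre-fixation) in fixed HepG2 cells with Hoechst nuclear identification. Ten concentrations 0.39–200 uM, 24 h treatment, 0.5% DMSO; CCCP as positive control.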

Assay [7] is described as follows: APR_HepG2_MitoMass_24hr: Apredica 24-hour HepG2 Assay for Mitochondrial Mass (AID 2282912). The conditions noted are these: high-content imaging, actives raise or lower the signal. An outline of the steps: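 After 24 hr of treatment at 0.39 to 200 uM, HepG2 cells take up 250 nM MitoTracker Red CMXRos for 30 min and are then fixed with 3.7% formaldehyde. Per-well images are quantified, and any change in either direction is scored against solvent.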

A short description of assay [8]: APR_HepG2_p53Act_24hr: Apredica 24-hour HepG2 Assay for p53 Activation (AID 2282913).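 Further: p53 protein immunofluorescence averaged per cell in HepG2 with Hoechst nuclei.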 The note with it: high-content imaging, actives raise or lower the signal. An outline of the steps:
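Fluorescence imaging of formaldehyde-fixed HepG2 cells labelled for p53 and with Hoechst, 24 h after dosing (0.39–200 uM, duplicate wells, 0.5% v/v DMSO). Signal fitted in both directions relative to DMSO.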

A short description of assay [9]: APR_HepG2_CellCycleArrest_72hr: Apredica 72-hour HepG2 Assay for Cell Cycle Arrest (AID 2282914). The note with it: high-content imaging, actives raise or lower the signal. An outline of the steps:
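Read-out: nuclear DNA content from Hoechst 33342 high-content imaging (20x, six fields/well) after 3.7% formaldehyde fixation, fitted bidirectionally against DMSO. Treatment was 72 h in HepG2, ten concentrations 0.39–200 uM, duplicate, 0.5% DMSO.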

Assay [10] is described as follows: APR_HepG2_P-H2AX_72hr: Apredica 72-hour HepG2 Assay for H2AX Phosphorylation (AID 2282916).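 Further: phospho-histone H2A.x immunostain intensity per cell marking DNA damage.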 The note with it: imaging, actives raise or lower the signal. An outline of the steps:
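Human hepatoma HepG2 cells are dosed across ten concentrations (0.39 to 200 uM, 0.5% v/v DMSO) and incubated 72 hr. Phospho-histone H2A.x is then detected by antibody staining alongside c-Jun and Hoechst, and quantified by automated fluorescence imaging.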

Assay [11] is described as follows: APR_HepG2_MitoticArrest_72hr: Apredica 72-hour HepG2 Assay for Mitotic Arrest (AID 2282918). The conditions noted are these: high-content imaging, actives raise or lower the signal. An outline of the steps: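 High-content imaging of fixed human HepG2 cells after 72 h compound exposure (0.39–200 uM, duplicates, 0.5% DMSO); mitotic arrest scored from phospho-histone H3 and nuclear Hoechst staining relative to DMSO.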

Assay [12] is described as follows: APR_HepG2_MicrotubuleCSK_72hr: Apredica 72-hour HepG2 Assay for Microtubule CSK Stabilty (AID 2282919). The note with it: HepG2 microtubule cytoskeleton, high-content imaging, actives raise or lower the signal. An outline of the steps:
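Ten-point dosing (0.39–200 uM, 0.5% DMSO) of HepG2 for 72 hr, with taxol as the cytoskeletal positive control. The cells were formaldehyde-fixed and then stained with alpha-tubulin/Cy5 and Hoechst. Imaging at 20x used a −2 um Z offset for tubulin.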

The nature of assay [13]: APR_HepG2_P-H2AX_24hr: Apredica 24-hour HepG2 Assay for H2AX Phosphorylation (AID 2282920). The note with it: high-content imaging, actives raise or lower the signal. An outline of the steps:
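High-content imaging of phospho-histone H2A.x immunofluorescence, nuclei counterstained with Hoechst 33342, in fixed HepG2 cells. Compounds ran 0.39–200 uM in duplicate for 24 h, final DMSO 0.5%. Signal change fitted both directions against DMSO.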

Assay [14] in a line: APR_HepG2_StressKinase_72hr: Apredica 72-hour HepG2 Assay for Stress Kinase (AID 2282921). The note with it: HepG2 stress kinase (phospho-c-Jun) imaging, actives raise or lower the signal. An outline of the steps: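 After a 72 h compound treatment spanning 0.39 to 200 uM, formaldehyde-fixed cells are labelled for phosphorylated c-Jun and nuclei, imaged by automated fluorescence microscopy, and activity is fitted in both directions relative to DMSO controls.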

A short description of assay [15]: APR_HepG2_StressKinase_24hr: Apredica 24-hour HepG2 Assay for Stress Kinase (AID 2282922). The note with it: HepG2 stress kinase (phospho-c-Jun) imaging, actives raise or lower the signal. An outline of the steps:
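After 24 hr compound treatment (up to 200 uM, final DMSO 0.5% v/v), HepG2 cells are fixed and multiplex-labeled; phospho-c-Jun intensity is captured by high-content fluorescence imaging and analyzed relative to DMSO.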

Assay [16] in a line: APR_HepG2_p53Act_72hr: Apredica 72-hour HepG2 Assay for p53 Activation (AID 2282923).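 Further: average cellular p53 protein immunofluorescence intensity in HepG2 cells.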 The note with it: high-content imaging, actives raise or lower the signal. An outline of the steps:
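Imaging-based endpoint: after 72 hr compound exposure (up to 200 uM, 0.5% DMSO), fixed and permeabilized monolayers were labelled with anti-p53 antibody and imaged; signal change in either direction was fitted relative to DMSO controls.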

Assay [17] is described as follows: APR_HepG2_MitoMass_72hr: Apredica 72-hour HepG2 Assay for Mitochondrial Mass (AID 2282924).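 Further: MitoTracker Red CMXRos stain intensity per cell imaged as mitochondrial mass.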 The note with it: high-content imaging, actives raise or lower the signal. An outline of the steps:
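Steps: treat HepG2 72 hr (0.39–200 uM, duplicate wells); load MitoTracker Red CMXRos, 250 nM, 30 min; fix with 3.7% formaldehyde, permeabilise with 0.5% Triton X-100; capture images, nuclei via Hoechst 33342; fit bidirectionally against DMSO.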

For the compound `CCOC(=O)C(C)Oc1ccc(Oc2nc3ccc(Cl)cc3o2)cc1` (centres undefined), the compound was classed as inactive in [1], in [2], in [3], in assay [4], in assay [5] and in assay [6]. Also, the compound was classed as inactive in assay [7], in assay [8], in [9], in assay [10], in assay [11] and in [12]. Further, the call in [13], in assay [14], in [15], in [16] and in assay [17] was inactive.
As for `CCC(C)OC(=O)N1CCCCC1CCO` (centres undefined), the result in assay [1], in [2], in assay [3], in assay [4], in assay [5] and in [6] was inactive. The compound was called inactive in assay [7], in assay [8], in assay [9], in assay [10], in assay [11] and in [12]. Besides, the compound was called inactive in assay [13], in assay [14], in assay [15], in [16] and in assay [17].
What is called AC50 is the concentration at which the activity in the assay is half-maximal. With `N#CSCSc1nc2ccccc2s1`, the AC50 was 29.6 µM (active) in [1], 33.3 µM (active) in assay [2] and 42.9 µM (active) in assay [4]. In addition, the compound was classed as inactive in [3], in assay [5], in assay [6], in assay [7], in assay [9] and in assay [10]. The call in assay [11], in assay [12], in assay [13], in assay [15] and in assay [17] was inactive.
For the compound `COc1nc(C)nc(NC(=O)NS(=O)(=O)c2ccccc2OCCCl)n1`, the result in assay [1], in [2], in [3], in assay [4], in [5] and in assay [6] was inactive. Moreover, the outcome in [7], in [8], in [9], in assay [10], in assay [11] and in assay [12] was inactive. Besides, the compound was called inactive in assay [13], in assay [15], in assay [16] and in assay [17].
In the case of `S=C([S-])NCCNC(=S)[S-].[Mn+2]`, the outcome in [1], in [2], in assay [3], in assay [4], in [5] and in assay [6] was inactive. Also, the result in assay [7], in [10], in [11], in assay [13], in [14] and in [15] was inactive. In addition, the AC50 in [9] is 82.9 µM (active); in assay [12], 103 µM (active); in assay [17], 166 µM (active).
